VACV mCherry inh: qHTS for Stage-Specific Inhibitors of Vaccinia Orthopoxvirus: mCherry Reporter Primary qHTS; Vaccinia virus mCherry reporter infection, fluorescence; Potency, µM (titrated, usually from 36.5 µM), inactives show at the highest dose activity change, negative = inhibition, actives largely listed as inhibitors; hit rate 0.63% among 310,000; calls by dose curve; tested in A549 cells; also: % is scaled to controls: 0 for no effect and ±100 for the full control effect; nearly all actives have a fitted effect of over 35% in size
NS1 inh: qHTS Assay for Inhibitors of Influenza NS1 Protein Function; Potency, µM (series often up to 46.1 µM), without a hit: at the top dose activity, positive = more growth; hit rate 0.4% among 270,000; calls by dose curve; also: actives are rising curves; nearly all actives have a fitted effect of over 50% in size
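In this qHTS, NS1 from influenza A is expressed in budding yeast, where it slows growth. Cells are switched from glucose to 2% galactose medium (pH 6.0, -URA), treated with compound, and growth recovery is read at OD600.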
Pf growth 48h: Primary qHTS for delayed death inhibitors of the malarial parasite plastid, 48 hour incubation | AID 504832, 2011 | Potency, µM (doses to about 28.7 µM), for inactives: at the highest dose activity change, negative = inhibition, hits mostly inhibitors | P. falciparum luciferase growth in erythrocytes, 48 h | hit rate 5.9% among 310,000; also: % is scaled to controls: 0 for no effect and ±100 for the full control effect
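Cell-based growth assay: transgenic P. falciparum expressing firefly luciferase, cultured in red cells within RPMI 1640 containing 0.5% w/v Albumax, 24 mM bicarbonate and gentamycin. A drop in luciferase activity indicates inhibition.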
Pf growth 96h: Primary qHTS for delayed death inhibitors of the malarial parasite plastid, 96 hour incubation | P. falciparum luciferase reporter growth, 96 h | Potency, µM (top dose mostly 28.7 µM), for the others: top-dose activity change, negative = inhibition, most hits filed as inhibitors | hit rate 6.9% among 320,000 | AID 504834, 2011; also: % is scaled to controls: 0 for no effect and ±100 for the full control effect
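P. falciparum expressing integrated firefly luciferase, in erythrocytes at 2% hematocrit, 0.05% parasitemia, incubated with compounds 96 h at 37 C, 5% CO2. Growth inhibition read as loss of luminescence; two-generation exposure targets delayed-death apicoplast inhibitors.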
HCV inh: qHTS Assay for Inhibitors of Hepatitis C Virus (HCV). Huh7.5.1 HCVcc-Cre infection, luciferase reporter, 44 h. Potency, µM (series often up to 41.8 µM), for the others: top-dose activity change, negative = inhibition, most hits filed as inhibitors. hit rate 3.4% among 340,000. AID 651820, 2012; also: % is scaled to controls: 0 for no effect and ±100 for the full control effect
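1,000 cells/well; 4 h culture; + compound; + HCVcc-Cre (~0.5 moi); 44 h; luciferase substrate, RT 15 min; read 15 sec.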
VACV Venus inh: qHTS for Stage-Specific Inhibitors of Vaccinia Orthopoxvirus: Venus Reporter Primary qHTS. Vaccinia virus Venus reporter expression, fluorescence. Potency, µM (top dose mostly 36.5 µM), for inactives: top-dose activity change, negative = inhibition, most hits filed as inhibitors. hit rate 0.46% among 330,000. AID 720580, 2013; calls by dose curve; tested in A549 cells; also: % is scaled to controls: 0 for no effect and ±100 for the full control effect; nearly all actives have a fitted effect of over 30% in size
* hit, by the source's call; i = inactive; ? = inconclusive; . = no result shown; ! = not confirmed by another sample; [ ] = remark or other dose. Compounds with a hit are over-represented: about 11% of the library has one in this group of screens. Unless noted, calls follow the shape of the dose curve; as a rule, active = well fitted inhibition curve with a large enough effect; inconclusive = small, poorly fitted or top-dose-only effect, or another doubt; inactive = no such curve, though single readings can be large or run the other way. Potency is read from the fitted curve at half-maximal effect.

SMILES	VACV mCherry inh	NS1 inh	Pf growth 48h	Pf growth 96h	HCV inh	VACV Venus inh
O=C(/C=C/c1ccco1)NC(=S)Nc1ccccc1N1CCOCC1	.	-120%	13µM*	?	-2%	.
CC(=NNc1nc2ccccc2s1)c1ccncn1	2.8µM*	.	.	.	?	?
Cc1ccc(S(=O)(=O)N2CCC(C(=O)Nc3ccc(N4CCOCC4)cc3)CC2)cc1C	i	.	4.1µM*	?	-6%	-9%
CC(C)NC(=O)c1ccccc1NC(=O)Cc1ccc([N+](=O)[O-])cc1	i	7%	?	?	8%	-11%
Cc1ccn2c(Nc3ccc4c(c3)OCO4)c(-c3ccccn3)nc2c1	-11%	?	12µM*	?	?	12%
COc1ccc(CNC(=S)Nc2cccc(C)c2)cc1	.	2%	.	-24%	-19%	-17%
COc1ccc(-c2coc3cc(OC4OC(CO)C(O)C(O)C4O)ccc3c2=O)cc1 (stereo not given)	.	1%	30%	12µM*	19%	.
O=C(NCCCCCCCCNC(=O)c1cccc2ccccc12)c1cccc2ccccc12	-1%	.	.	.	?	-13%
CSc1c(C#N)sc(=S)n1-c1ccc(C)cc1	-2%	3%	?	10µM*	19%	4%
CCCCNC(=O)Cn1c(=O)c2c(ncn2CC)n(Cc2ccccc2)c1=O	.	9%	-2%	13µM*	-3%	.
O=S(=O)(c1ccc2oc(=S)[nH]c2c1)N1CCCCC1	.	3%	-6%	0%	-3%	.
COc1ccccc1N1CCN(CCCCN2C(=O)C3CCCCN3C2=O)CC1 (stereo not given)	-16%	-5%	-6%	8.3µM*	-6%	-7%
Cc1ccc(-c2c(C#N)c(N)nc3c2CCCCC3)o1	.	-15%	6%	.	5%	.
CSc1ccccc1NC(=O)Cn1c(-c2cscn2)nc2ccccc21	.	-37%	-18%	-4%	-19%	.
CCSc1n[nH]c2nc3c(c(=O)n12)C1(CCCC1)Cc1ccccc1-3	.	20%	31%	128%	10%	-24%
COc1cc(-c2nc3ccccn3c2NCC2CCCO2)ccc1O (stereo not given)	.	-11%	6%	43%	-15%	.
COC(=O)C(=CC(=CN(C)C)C=C(C(=O)OC)C(=O)OC)C(=O)OC	-22%	7%	2%	13%	6%	-7%
Cc1ccc(O)c(C(=O)c2cnc3c(c2)CN(CCC(C)C)C(=O)N3)c1	-23%	1%	2.9µM*	5.2µM*	?	-15%
CC(=O)N1c2ccc(S(=O)(=O)N3CCC(C(=O)N4CCN(c5cccc(C(F)(F)F)c5)CC4)CC3)cc2CC1C (stereo not given)	.	?	?	22%	-6%	.
S=C(NCC1CCCO1)N1CCN(c2nc(-c3ccccc3)cs2)CC1 (stereo not given)	?	5%	?	55%	10µM*	-13%
COc1cccc(C2c3[nH]c4ccccc4c3CCN2Cc2cnc(C)s2)c1OC (stereo not given)	-21%	1%	2.3µM*	?	-29%	-12%
CCN(CC)CC#CCC(C)(c1ccccc1)c1ccccc1	.	-31%	12µM*	6.6µM*	?	.
Cc1nnc(SCC(=O)Nc2sccc2C#N)n1Cc1ccccc1	.	8%	16%	-7%	2%	-15%
COc1ccc(C(=O)Nc2ccc(N3CCCCCC3)cc2)cc1S(=O)(=O)N1CCOCC1	.	.	12µM*	?	8.9µM*	.
CCOC(=O)c1cc2c(ccn2C)n1Cc1ccc(C#N)cc1	.	4%	-4%	4.1µM*	-18%	.
SMILES	VACV mCherry inh	NS1 inh	Pf growth 48h	Pf growth 96h	HCV inh	VACV Venus inh
CCCCC1(COC(=O)CCC(=O)O)C(=O)N(c2ccccc2)N(c2ccccc2)C1=O	0%	.	?	1%	-1%	-15%
COc1ccc(NC2CCCN(C(=O)c3cccnc3)C2)cc1 (stereo not given)	.	1%	37%	-14%	1%	.
COc1ccc(NC(=O)c2cc(-c3ccc(C)cc3O)n[nH]2)c(OC)c1	-5%	1%	10%[0.00184 µM]	?	?	-18%
Cc1c(C(=O)N2CC(C(=O)N3CCCCC3)Oc3ccccc32)oc2ccccc12 (stereo not given)	-8%	.	?	13µM*	?	-5%
CSc1ccc(C(=O)C2CCCN(S(=O)(=O)N(C)C)C2)cc1 (stereo not given)	-15%	-5%	2%	24%	-21%	-12%
O=c1c(Cl)c2oc3ccccc3nc-2c2ccccc12	?	0%	13µM*	-8%	?	7%
Cc1ccc(NC2CCCN(C(=O)c3ccccc3-c3ncc[nH]3)C2)cc1C (stereo not given)	.	-3%	-2%	2%	3%	.
O=C1Nc2ccc(S(=O)(=O)NCc3ccccn3)c3cccc1c23	-21%	-1%	.	10µM*	8%	-14%
COc1ccc(CCNC(=O)Cn2c(=O)n(Cc3ccco3)c(=O)c3ccc(Cl)cc32)cc1OC	-14%	-1%	?	26%	11µM*!	-1%
CC(=O)Nc1ccc(N2CCCC(C)C2)c([N+](=O)[O-])c1 (stereo not given)	?	-5%	-19%	-1%	3.2µM*	-16%
COc1ccc(-c2c3c(=O)n(C)c(=O)n(C)c3cn2-c2cc(OC)ccc2OC)cc1	?	-38%	13µM*	-4%[5.75 µM]	?	-23%
CCOP(=O)(OCC)c1nc(-c2cccc3ccccc23)oc1NCc1ccccc1	-21%	-17%	?	?	0%	-21%
Cc1cc(C)n(CC(O)Cn2c3ccccc3c3ccccc32)n1 (stereo not given)	?	1%	10µM*	.	?	?
COc1ccccc1-c1cc(C(F)(F)F)nc(NCc2cccs2)n1	-16%	-19%	?	5.9µM*	-3%	-13%
O=C(CCl)N1CCN(S(=O)(=O)c2ccc3c(c2)CCC3)CC1	.	.	2.3µM*	?	14µM*	.
CC(Sc1nc(N)cc(=O)[nH]1)C(=O)NNC(=O)c1cccc(Cl)c1 (stereo not given)	.	.	29%	-20%	-10%	.
CCCCCc1ccc(-c2nnc(N)s2)cc1	-25%	-37%	-12%	29%	16%	-4%

Compound activity: PubChem, National Center for Advancing Translational Sciences (NCATS)
